# Compounds with a hit are over-represented: about 19% of the library has one in this group of screens.
# DT40 TDP1 no CPT: qHTS for Inhibitors of human tyrosyl-DNA phosphodiesterase 1 (TDP1): qHTS in cells in absence of CPT | Potency, µM (highest dose often 46.2 µM), inactives show at the highest dose activity change, negative = growth inhibition, hits mostly inhibitors | 420,000 tested, 15% active | AID 686978, 2013 | DT40 Tdp1-/- hTDP1 cells, no CPT, ATP luminescence, 48 h; also: potency is read from the fitted curve at half-maximal effect; nearly all actives have a fitted effect of over 55% in size
#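 A cellular qHTS used chicken DT40 cells lacking endogenous Tdp1 but carrying stably transfected human TDP1. Compounds were applied without camptothecin, and cell growth kinetics were judged by ATP-dependent luminescence after ≥48 hr.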
# TDP1 cell CPT: DT40-hTDP1 cell growth loss with CPT; chicken DT40 Tdp1-/-;hTDP1 cells + 20 nM CPT, ATP luminescence, 48 h; Potency, µM (titrated, usually from 46.2 µM), without a hit: at the top dose activity change, negative = growth inhibition, actives largely listed as inhibitors; 420,000 tested, 12% active; AID 686979; also: potency is read from the fitted curve at half-maximal effect; nearly all actives have a fitted effect of over 55% in size
#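 Chicken DT40 Tdp1-/- cells complemented with human TDP1, 400 cells/well, exposed to compounds plus 20 nM camptothecin for at least 48 h at 37 C; viability read as ATP content by CellTiter-Glo luminescence.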
# HT1080 IDH1KD tx: kills HT-1080 cells with IDH1 knockdown; HT-1080 IDH1 knockdown viability, ATP luminescence, 48 h; Potency, µM (titrated, usually from 46.1 µM), without a hit: at the highest dose activity, negative = toxicity, most hits filed as cytotoxic; 360,000 tested, 2% active; AID 686971;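 also: potency is read from the fitted curve at half-maximal effect; 0% = DMSO wells and -100% = cell-free medium wells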
#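 Using the IDH1-knockdown HT-1080 line run in the same batch and compound series as the NT line, viability after 48 h at 37 °C was determined by CellTiter-Glo luminescence and expressed as % activity.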
# IL-1B inflam inh: inhibitors of inflammasome signaling (IL-1 beta secretion); THP-1 LPS/ATP IL-1B secretion, AlphaLISA, 16 h; active compounds read low; activity change, % at 57.5 µM; 360,000 tested, 4.7% active; AID 743279; in the data active = activity change below about -50%; inconclusive = mostly about -30% to -49%
#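 THP-1 cells pretreated 1 hr with compounds (up to 57.5 uM final), then stimulated with LPS (250 ng/mL final) plus ATP (1.25 mM final); secreted IL-1B measured by AlphaLISA after 16 hr, decreased signal indicating inhibition.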
# HT1080-NT tox: kills 2HG-producing HT-1080-NT fibrosarcoma cells; 360,000 tested, 1.6% active; Potency, µM (series often up to 46.1 µM), for the others: top-dose activity, negative = less viability, usual class: cytotoxic; HT-1080-NT fibrosarcoma viability, CellTiter-Glo ATP luminescence, 48 h; AID 686970;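 also: NT is the 2HG producing partner of a matched IDH1 knockdown line; potency is read from the fitted curve at half-maximal effect; 0% = DMSO-treated cells and -100% = media-only wells without cells; nearly all actives have a fitted effect of over 55% in size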
#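 750 cells/well, RPMI + 5% FBS; 2 h settle, compound pin-transfer, 48 h at 37 degrees C. CellTiter-Glo 10 min RT, luminescence. Normalized to DMSO and media-only wells.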
# The depositor's hits bear a star; i = inactive; ? = inconclusive; . = not tested or not shown; [ ] = another dose, or the depositor's remark. Unless noted, calls follow the shape of the dose curve; as a rule, active = well fitted curve in the direction sought with a large enough effect; inconclusive = small, poorly fitted or top-dose-only effect, or another doubt; inactive = no such curve, though single readings can be large; an effect the other way counts as inactive or inconclusive. Unless noted, % is scaled to controls: 0 for no effect and ±100 for the full control effect.
SMILES,DT40 TDP1 no CPT,TDP1 cell CPT,HT1080 IDH1KD tx,IL-1B inflam inh,HT1080-NT tox
Cc1nn(-c2ccc3ccccc3c2)c(=O)c2ccccc12,16µM*,?,-18%,44,-4%
Cc1ccc(CCNC(=O)C2CCCN(C(=O)c3cc4sccc4n3C)C2)cc1 (stereo unspecified),?,-29%,-21%,-26,0%
N/C(=N\OC(=O)c1cccc2ccccc12)c1ccccn1,?,?,26µM*,30,?
O=C(N/N=C/c1ccc(Cl)cc1)c1ccc2c(c1)OCO2,13µM*,?,?,-6,?
Cc1cccnc1NC(=O)c1ccc(S(=O)(=O)N2CCCCCC2)cc1,-9%,-10%,10%,-4,-1%
Cc1c(C(C)C)c(=O)n(-c2ccc(S(=O)(=O)NCc3ccccc3)cc2)n1C,8.2µM*,?,?,0,?
O=C(OCc1ccccc1)N1CCC2CC1c1ccc(/C=C/CCCCl)cc12 (stereo unspecified),?,?,?,1,-16%
CCN1C(=NCC2CC2)N[C@@H](c2cccc(C(F)(F)F)c2)C(C(=O)OC)=C1C,10µM*,?,-8%,.,-10%
O=C(O)C(=Cc1ccnc2ccccc12)C(=O)O,-13%,-15%,0%,-11,0%
COC(=O)C(NC(=O)CCc1c(C)nc2cc(-c3cccc(F)c3)nn2c1C)C(C)C (stereo unspecified),18µM*,?,.,.,.
Cn1c(=O)n(C)c2cc(NS(=O)(=O)c3ccc(C(C)(C)C)cc3)c(NCc3ccccc3)cc21,23µM*,21µM*,.,.,.
COc1ccc(-c2nnc(SCC(=O)N(Cc3ccccc3)C(C)(C)C)o2)cc1OC,13µM*,23µM*,-21%,?,-19%
CC(C)CCNc1nc2c(c(=O)n(Cc3cccc(F)c3)c(=O)n2C)n1C,?,26µM*,?,-19,?
CCCCOC(=O)c1ccc(NC(=O)C(=O)NCc2ccncc2)cc1,23µM*,23µM*,-20%,24,-19%
CCC(=O)N1CCc2cc(S(=O)(=O)NCCc3ccc(S(N)(=O)=O)cc3)ccc21,0%,-23%,-2%,-5,2%
COCCCN1C(=O)C(CC(=O)NCCCN(C)C)CC(C(=O)N2CCCCCC2)=C1C (stereo unspecified),-10%,-4%,0%,21,14%
COc1cc(SC)ccc1C(=O)N1CCN(c2ccc(O)cc2)CC1,9.2µM*,?,-3%,24,0%
O=C(CSc1nnc(Cc2ccccc2)o1)N1CCCc2ccccc21,0%,?,10%[9.24 µM],-13,-8%
O=[N+]([O-])c1ccc2nc(-c3ccncc3)[nH]c2c1,?,?,-2%,51,3%
CCc1ccccc1NC(=O)C(Cc1ccccc1)c1nn[nH]n1 (stereo unspecified),2%,18%,-4%,8,-3%
COc1ccc(NC(=O)Nc2cccc3c2O[C@H](CN(C)C(=O)NC(C)C)[C@@H](C)CN([C@H](C)CO)C3=O)cc1,-21%,-3%,-16%,8,-11%
COc1ccc(CCC(=O)NCc2cn3ccccc3n2)cc1,-4%,2%,10%,18,10%
Clc1cccc(Cl)c1-c1nnc2cccc(Cl)n12,?,-29%,2%,?,13%
O=C(O)Cc1sc(N/N=C\c2ccccc2)nc1-c1ccccc1,23µM*,-9%,13%,3,1%
O=C(O)/C=C/c1ccc(O)cc1,24%,1%,-4%,-1,-7%
Cc1cc(C)n(-c2ccc(S(=O)(=O)N3CCOCC3)cc2[N+](=O)[O-])n1,-12%,3%,9%,7,3%
Cc1ccc(N2CCN(C(C(=O)Nc3c(C)cccc3C)c3cccc(F)c3)CC2)cc1 (stereo unspecified),?,?,17%,0,24%
C[C@H](NC(=O)c1nc[nH]c1C(=O)N[C@H](C)c1ccccc1)C(=O)OC(C)(C)C,?,15µM*,0%,2,8%
